The record followed here is article PMC11024108.

The target of one assay is Dynactin subunit 2 (UniProt Q99KJ8). Briefly: cross-link between two proteins; cross-linking mass spectrometry.
A further assay concerns the target Dynactin subunit 3 (UniProt Q9Z0Y1). The description is as above.
Another assay deals with Dynamin-3 (UniProt Q8BZ98). Described as above.
Assay [1] concerns the target Dynein light chain 2, cytoplasmic (UniProt Q9D0M5). Described as above.
The target of a further assay is Protein piccolo (UniProt Q9QYX7). Described as above.
For assay [2], the target named is EH domain-containing protein 1 (UniProt Q9WVK4). The description is as above.
In assay [3] the target is ER membrane protein complex subunit 2 (UniProt Q9CRD2). Described as above.
The next assay addresses ERO1-like protein alpha (UniProt Q96HE7). The assay is described as above.
The target of assay [4] is Elongation factor 1-alpha 2 (UniProt P62631). The assay is described as above.
Assay [5] concerns the target Epidermal growth factor receptor substrate 15-like 1 (UniProt Q9UBC2). The assay is described as above.
The target in a further assay is Erlin-1 (UniProt Q91X78). The assay is described as above.
Assay [6] addresses Eukaryotic translation initiation factor 2 subunit 3, X-linked (UniProt Q9Z0N1). The assay is described as above.
Assay [7] deals with Eukaryotic translation initiation factor 3 subunit B (UniProt Q8JZQ9). The assay is described as above.
The target in the next assay is Flotillin-1 (UniProt O75955). The assay is described as above.
The next assay deals with Flotillin-2 (UniProt Q60634). The description is as above.
Assay [8] addresses Fragile X messenger ribonucleoprotein 1 (UniProt Q06787). Described as above.
Assay [9] addresses 10 kDa heat shock protein, mitochondrial (UniProt P61604). Nature of the assay: cross-linking mass spectrometry.
Assay [10] has as its target Heat shock cognate 71 kDa protein (UniProt P11142). Briefly: cross-linking mass spectrometry.
The target of assay [11] is Heat shock 70 kDa protein 1B (UniProt P0DMV9). Nature of the assay: cross-link between two proteins; cross-linking mass spectrometry.
Another assay deals with Syntaxin-8 (UniProt Q9UNK0). Nature of the assay: cross-linking mass spectrometry.
Assay [12] deals with Gamma-soluble NSF attachment protein (UniProt Q99747). Nature of the assay: cross-link between two proteins; cross-linking mass spectrometry.
The target in assay [13] is Fructose-bisphosphate aldolase A (UniProt P05064). The description is as above.
For assay [14], the target named is Gamma-aminobutyric acid receptor subunit beta-1 (UniProt P50571). The description is as above.
Another assay deals with Gamma-enolase (UniProt P17183). Described as above.
In assay [15] the target is Gamma-soluble NSF attachment protein (UniProt Q9CWZ7). Described as above.
A further assay concerns the target Glutamate receptor 2 (UniProt P23819). The description is as above.
The target in assay [16] is Glyceraldehyde-3-phosphate dehydrogenase (UniProt P16858). The description is as above.
Assay [17] has as its target Guanine nucleotide-binding protein G(I)/G(S)/G(O) subunit gamma-5 (UniProt P63218). The description is as above.
In assay [18] the target is Guanine nucleotide-binding protein G(I)/G(S)/G(T) subunit beta-1 (UniProt P62874). The assay is described as above.
The target of assay [19] is Guanine nucleotide-binding protein subunit beta-4 (UniProt Q9HAV0). The assay is described as above.
Assay [20] addresses Heat shock cognate 71 kDa protein (UniProt P11142). The description is as above.
The target in assay [21] is Heat shock cognate 71 kDa protein (UniProt P63017). The assay is described as above.
Assay [22] has as its target Hemoglobin subunit beta-1 (UniProt P02088). Described as above.
The next assay deals with Histone H2B type 1-H (UniProt Q93079). Described as above.
Assay [23] deals with Hyaluronan and proteoglycan link protein 1 (UniProt Q9QUP5). The assay is described as above.
Assay [24] has as its target Insulin-like growth factor 1 receptor (UniProt Q60751). Described as above.

Heat shock cognate 71 kDa protein (UniProt P11142), sequence (P11142 whole entry): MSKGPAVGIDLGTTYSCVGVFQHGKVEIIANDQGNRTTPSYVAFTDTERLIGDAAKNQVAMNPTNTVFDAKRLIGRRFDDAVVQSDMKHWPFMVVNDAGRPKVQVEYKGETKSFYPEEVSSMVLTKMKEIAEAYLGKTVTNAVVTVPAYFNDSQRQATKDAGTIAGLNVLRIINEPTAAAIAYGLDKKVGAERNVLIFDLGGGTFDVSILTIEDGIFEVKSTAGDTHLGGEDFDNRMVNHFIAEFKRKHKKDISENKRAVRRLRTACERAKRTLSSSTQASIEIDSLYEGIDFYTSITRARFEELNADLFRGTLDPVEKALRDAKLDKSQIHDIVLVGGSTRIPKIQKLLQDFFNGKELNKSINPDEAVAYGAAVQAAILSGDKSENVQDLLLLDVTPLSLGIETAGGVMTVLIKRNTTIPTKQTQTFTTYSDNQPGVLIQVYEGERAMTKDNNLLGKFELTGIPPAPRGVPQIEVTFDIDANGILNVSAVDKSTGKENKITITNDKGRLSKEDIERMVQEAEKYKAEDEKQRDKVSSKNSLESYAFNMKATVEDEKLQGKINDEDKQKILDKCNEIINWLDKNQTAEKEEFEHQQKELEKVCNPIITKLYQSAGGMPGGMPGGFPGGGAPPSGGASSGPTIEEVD
Dynactin subunit 2, sequence (Q99KJ8 whole entry): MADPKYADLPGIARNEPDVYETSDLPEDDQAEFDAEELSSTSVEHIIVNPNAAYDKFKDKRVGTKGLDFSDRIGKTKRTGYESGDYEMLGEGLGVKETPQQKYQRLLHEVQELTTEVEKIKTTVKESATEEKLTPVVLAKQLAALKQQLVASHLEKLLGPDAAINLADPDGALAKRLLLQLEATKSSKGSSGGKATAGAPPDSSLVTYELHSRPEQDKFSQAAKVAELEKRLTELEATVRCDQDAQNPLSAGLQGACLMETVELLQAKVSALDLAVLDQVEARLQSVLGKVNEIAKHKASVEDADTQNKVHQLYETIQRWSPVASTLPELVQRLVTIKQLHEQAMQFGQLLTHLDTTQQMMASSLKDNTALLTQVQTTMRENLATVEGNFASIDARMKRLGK
Elongation factor 1-alpha 2, sequence (P62631 whole entry): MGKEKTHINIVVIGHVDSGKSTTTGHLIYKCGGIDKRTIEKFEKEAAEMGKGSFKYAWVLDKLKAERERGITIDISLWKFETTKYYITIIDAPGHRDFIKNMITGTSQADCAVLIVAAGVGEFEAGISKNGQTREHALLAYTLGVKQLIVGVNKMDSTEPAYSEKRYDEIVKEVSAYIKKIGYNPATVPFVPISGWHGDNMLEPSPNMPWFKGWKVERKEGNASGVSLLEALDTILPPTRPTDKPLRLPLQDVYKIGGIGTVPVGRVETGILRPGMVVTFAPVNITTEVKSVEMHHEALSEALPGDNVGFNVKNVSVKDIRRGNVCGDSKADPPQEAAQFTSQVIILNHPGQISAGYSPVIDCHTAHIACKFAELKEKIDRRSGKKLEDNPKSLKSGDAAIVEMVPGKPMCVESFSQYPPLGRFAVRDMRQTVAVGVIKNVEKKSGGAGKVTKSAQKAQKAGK
Heat shock protein HSP 90-beta, P08238, sequence (P08238 whole entry): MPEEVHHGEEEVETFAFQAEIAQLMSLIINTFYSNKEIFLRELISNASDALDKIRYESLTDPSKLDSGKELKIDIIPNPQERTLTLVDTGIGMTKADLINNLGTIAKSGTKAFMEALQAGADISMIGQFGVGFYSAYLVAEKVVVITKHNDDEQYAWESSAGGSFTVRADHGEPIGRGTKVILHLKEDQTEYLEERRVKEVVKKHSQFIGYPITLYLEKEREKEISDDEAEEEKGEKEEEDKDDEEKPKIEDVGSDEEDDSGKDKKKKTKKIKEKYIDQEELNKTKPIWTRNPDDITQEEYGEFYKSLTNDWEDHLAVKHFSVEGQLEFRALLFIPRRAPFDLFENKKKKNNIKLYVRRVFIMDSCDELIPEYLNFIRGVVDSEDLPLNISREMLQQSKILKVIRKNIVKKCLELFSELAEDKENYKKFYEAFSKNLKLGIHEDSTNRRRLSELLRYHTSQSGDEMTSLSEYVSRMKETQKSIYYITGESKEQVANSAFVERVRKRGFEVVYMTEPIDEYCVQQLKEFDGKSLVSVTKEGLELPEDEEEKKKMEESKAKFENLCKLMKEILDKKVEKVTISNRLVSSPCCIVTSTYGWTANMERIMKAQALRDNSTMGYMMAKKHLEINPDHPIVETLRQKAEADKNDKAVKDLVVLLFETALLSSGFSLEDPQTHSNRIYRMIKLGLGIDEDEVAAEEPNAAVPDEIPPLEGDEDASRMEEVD
Hemoglobin subunit alpha, P01942, sequence (P01942 whole entry): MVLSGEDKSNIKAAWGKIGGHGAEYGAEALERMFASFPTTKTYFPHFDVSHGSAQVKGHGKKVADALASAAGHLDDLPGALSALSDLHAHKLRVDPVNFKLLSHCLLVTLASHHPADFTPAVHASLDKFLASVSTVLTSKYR
Gamma-enolase, sequence (P17183 whole entry): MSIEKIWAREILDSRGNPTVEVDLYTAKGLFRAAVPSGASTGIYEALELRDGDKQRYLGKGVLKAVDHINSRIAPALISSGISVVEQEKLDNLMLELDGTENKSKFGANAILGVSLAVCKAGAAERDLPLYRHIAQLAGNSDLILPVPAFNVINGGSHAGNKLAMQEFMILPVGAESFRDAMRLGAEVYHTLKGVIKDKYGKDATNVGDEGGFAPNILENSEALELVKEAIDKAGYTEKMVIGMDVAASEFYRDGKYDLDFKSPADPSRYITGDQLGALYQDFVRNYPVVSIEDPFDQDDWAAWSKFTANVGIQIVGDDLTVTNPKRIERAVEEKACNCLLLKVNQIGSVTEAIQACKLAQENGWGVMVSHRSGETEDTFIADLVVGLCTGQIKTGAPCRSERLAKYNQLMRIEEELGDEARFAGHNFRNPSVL
Dynactin subunit 3, sequence (Q9Z0Y1 whole entry): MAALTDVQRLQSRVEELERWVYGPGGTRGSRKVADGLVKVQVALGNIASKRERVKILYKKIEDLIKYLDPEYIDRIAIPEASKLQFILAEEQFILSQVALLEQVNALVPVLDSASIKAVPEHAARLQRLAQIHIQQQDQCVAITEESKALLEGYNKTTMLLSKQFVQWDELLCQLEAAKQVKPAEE
Erlin-1, sequence (Q91X78 whole entry): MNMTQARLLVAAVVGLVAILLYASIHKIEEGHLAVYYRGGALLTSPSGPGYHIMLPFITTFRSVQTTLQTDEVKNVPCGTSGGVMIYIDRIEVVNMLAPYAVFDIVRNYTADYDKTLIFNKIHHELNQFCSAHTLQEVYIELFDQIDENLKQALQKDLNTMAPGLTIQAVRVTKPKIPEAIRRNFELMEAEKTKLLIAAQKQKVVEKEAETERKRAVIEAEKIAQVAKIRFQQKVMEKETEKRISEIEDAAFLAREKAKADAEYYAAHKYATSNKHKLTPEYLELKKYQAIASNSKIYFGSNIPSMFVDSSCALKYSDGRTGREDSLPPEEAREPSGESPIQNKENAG
ER membrane protein complex subunit 2, sequence (Q9CRD2 whole entry, one chain of several): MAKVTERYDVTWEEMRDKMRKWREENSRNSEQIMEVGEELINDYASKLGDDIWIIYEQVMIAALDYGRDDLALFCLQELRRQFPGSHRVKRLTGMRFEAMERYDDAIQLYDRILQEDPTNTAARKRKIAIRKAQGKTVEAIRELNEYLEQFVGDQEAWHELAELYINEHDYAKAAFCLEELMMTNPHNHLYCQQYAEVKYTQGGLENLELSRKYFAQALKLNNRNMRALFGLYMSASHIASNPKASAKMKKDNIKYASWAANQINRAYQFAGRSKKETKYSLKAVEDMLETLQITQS
Glyceraldehyde-3-phosphate dehydrogenase, sequence (P16858 whole entry): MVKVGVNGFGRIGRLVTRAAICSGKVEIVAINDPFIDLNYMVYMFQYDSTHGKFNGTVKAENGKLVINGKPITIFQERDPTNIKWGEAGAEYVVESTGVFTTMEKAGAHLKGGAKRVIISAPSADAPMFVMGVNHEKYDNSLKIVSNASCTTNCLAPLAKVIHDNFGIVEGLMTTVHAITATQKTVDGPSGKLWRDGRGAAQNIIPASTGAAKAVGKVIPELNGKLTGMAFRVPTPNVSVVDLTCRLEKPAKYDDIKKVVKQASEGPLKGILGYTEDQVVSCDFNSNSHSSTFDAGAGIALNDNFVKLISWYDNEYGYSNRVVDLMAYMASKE
Peptidyl-prolyl cis-trans isomerase F, mitochondrial, P30405, sequence (P30405 whole entry): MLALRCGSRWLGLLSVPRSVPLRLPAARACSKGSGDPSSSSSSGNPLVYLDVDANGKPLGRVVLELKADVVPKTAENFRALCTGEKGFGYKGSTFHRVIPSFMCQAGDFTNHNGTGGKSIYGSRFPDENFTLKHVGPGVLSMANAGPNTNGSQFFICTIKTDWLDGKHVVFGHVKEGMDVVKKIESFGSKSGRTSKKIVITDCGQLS
Fructose-bisphosphate aldolase A, sequence (P05064 whole entry): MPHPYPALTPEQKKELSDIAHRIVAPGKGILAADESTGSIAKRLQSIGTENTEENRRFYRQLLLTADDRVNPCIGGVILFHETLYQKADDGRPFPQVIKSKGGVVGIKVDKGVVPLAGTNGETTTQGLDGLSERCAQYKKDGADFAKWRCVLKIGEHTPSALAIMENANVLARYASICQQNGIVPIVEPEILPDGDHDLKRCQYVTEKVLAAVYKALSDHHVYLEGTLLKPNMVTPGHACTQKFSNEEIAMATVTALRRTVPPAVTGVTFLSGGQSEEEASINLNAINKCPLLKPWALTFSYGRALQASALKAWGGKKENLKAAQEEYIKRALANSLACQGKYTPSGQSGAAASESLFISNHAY
Dynein light chain 2, cytoplasmic, sequence (Q9D0M5 whole entry): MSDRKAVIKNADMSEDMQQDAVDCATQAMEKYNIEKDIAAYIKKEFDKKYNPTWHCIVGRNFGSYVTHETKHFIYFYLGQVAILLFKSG
Syntaxin-8, sequence (Q9UNK0 whole entry): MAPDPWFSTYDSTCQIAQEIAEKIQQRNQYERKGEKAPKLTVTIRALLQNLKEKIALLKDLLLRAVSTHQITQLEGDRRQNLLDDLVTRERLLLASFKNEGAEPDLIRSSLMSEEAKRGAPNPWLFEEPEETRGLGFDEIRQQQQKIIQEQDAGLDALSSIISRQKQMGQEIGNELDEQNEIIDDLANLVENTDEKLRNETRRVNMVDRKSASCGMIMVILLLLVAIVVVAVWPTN

On to Dynactin subunit 1, O08788, for which, in the assay with Dynactin subunit 2, the “listed as a hit” value is on record as “yes”.
Beta-centractin, Q8R5C5: the “listed as a hit” value in the assay with Dynactin subunit 2 is given as “yes”.
For the substance Dynactin subunit 2, Q99KJ8, the “listed as a hit” value with Dynactin subunit 3 is “yes”.
Take Dynamin-1, P39053: the “listed as a hit” value with Dynamin-3 is listed as “yes”.
As to Protein bassoon, O88737, the “listed as a hit” value (in assay [1]; with Protein piccolo) was “yes” each time.
As to EH domain-containing protein 3, Q9QXY6, the “listed as a hit” value in [2] is listed as “yes”.
As for “ER membrane protein complex subunit 8, O70378”, in assay [3], the “listed as a hit” value is “yes”.
On to “Thioredoxin domain-containing protein 5, Q8NBS9”, for which the “listed as a hit” value in the assay with ERO1-like protein alpha is “yes”.
Elongation factor 1-alpha 1, P10126: the “listed as a hit” value in [4] is “yes”.
For the substance Intersectin-2, Q9NZM3, the “listed as a hit” value in assay [5] is “yes”.
Take Erlin-2, Q8BFZ9: in the assay with Erlin-1, the “listed as a hit” value is reported as “yes”.
As to “Eukaryotic translation initiation factor 2 subunit 1, Q6ZWX6”, the “listed as a hit” value in assay [6] is on record as “yes”.
For “Eukaryotic translation initiation factor 3 subunit A, P23116”, the “listed as a hit” value in assay [7] is reported as “yes”.
As for Syntaxin-7, O15400, in the assay with Flotillin-1, the “listed as a hit” value is recorded as “yes”.
Flotillin-1, O08917: in the assay with Flotillin-2, the “listed as a hit” value was “yes”.
As to RNA-binding protein FXR1, P51114, in assay [8], the “listed as a hit” value is given as “yes”.
With “Peptidyl-prolyl cis-trans isomerase F, mitochondrial, P30405”, the “listed as a hit” value in assay [9] was “yes”.
As to “BAG family molecular chaperone regulator 2, O95816”, the “listed as a hit” value in assay [10] and in assay [11] was “yes” throughout.
In the case of “Alpha-soluble NSF attachment protein, P54920”, the “listed as a hit” value (in the assay with Syntaxin-8; in [12]) was “yes” throughout.
As for “Fructose-bisphosphate aldolase C, P05063”, the “listed as a hit” value in [13] is recorded as “yes”.
As to “Gamma-aminobutyric acid receptor subunit gamma-2, P22723”, the “listed as a hit” value in [14] is reported as “yes”.
With Alpha-enolase, P17182, the “listed as a hit” value with Gamma-enolase was “yes”.
“Beta-soluble NSF attachment protein, P28663”: in assay [15], the “listed as a hit” value was “yes”.
In the case of “DOMON domain-containing protein FRRS1L, B1AXV0”, in the assay with Glutamate receptor 2, the “listed as a hit” value is given as “yes”.
With “Fructose-bisphosphate aldolase A, P05064”, the “listed as a hit” value in assay [16] is recorded as “yes”.
Regarding “Guanine nucleotide-binding protein G(I)/G(S)/G(T) subunit beta-2, P62879”, the “listed as a hit” value in [17] is “yes”.
Consider “Guanine nucleotide-binding protein G(I)/G(S)/G(O) subunit gamma-4, P50153”, for which the “listed as a hit” value in [18] is “yes”.
As to “Guanine nucleotide-binding protein G(I)/G(S)/G(O) subunit gamma-5, P63218”, in assay [19], the “listed as a hit” value is given as “yes”.
As for Heat shock protein HSP 90-beta, P08238, the “listed as a hit” value in [20] is “yes”.
Turning to Heat shock 70 kDa protein 4L, P48722, the “listed as a hit” value in assay [21] is “yes”.
Hemoglobin subunit alpha, P01942: the “listed as a hit” value in assay [22] is listed as “yes”.
For Programmed cell death protein 4, Q53EL6, in the assay with Histone H2B type 1-H, the “listed as a hit” value is given as “yes”.
For Neurocan core protein, P55066, the “listed as a hit” value in assay [23] was “yes”.
On to Insulin receptor, P15208, for which the “listed as a hit” value in assay [24] is given as “yes”.
